Test [1] in a line: A CellTox Green Cytotoxicity Assay to monitor cytotoxicity in HEK293 cells - 32 hour (AID 1224881). Further: nearly all actives have a fitted effect of over 40% in size. Further: potency means the concentration at half of the fitted maximal effect. Put shortly:
(§1)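 Read-out: fluorescence of a cell-impermeant cyanine dye staining DNA of dead cells, proportional to cytotoxicity. HEK293, 600 cells/well with reagent, compound (23 nL DMSO) added after 5 h; reads at 0, 8, 16, 24, 32, 40 h.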

Test [2] is described as follows: A CellTox Green Cytotoxicity Assay to monitor cytotoxicity in HepG2 cells - 0 hour (AID 1224882). Further: nearly all actives have a fitted effect of over 35% in size. Summed up:
(§2)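 HepG2, 600 cells/well premixed w/ CellTox Green; 5 h settle, 37 C/5% CO2; pintool cpd add (DMSO); 37 C, 40 h; fluorescence read at 0, 8, 16, 24, 32, 40 h.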

Test [3] is described as follows: A CellTox Green Cytotoxicity Assay to monitor cytotoxicity in HepG2 cells - 32 hour (AID 1224883). Further: nearly all actives have a fitted effect of over 50% in size. Further: potency means the concentration at half of the fitted maximal effect. Put shortly: as §2
Test [4] is described as follows: A CellTox Green Cytotoxicity Assay to monitor cytotoxicity in HEK293 cells - 8 hour (AID 1224884). Further: nearly all actives have a fitted effect of over 35% in size. Summed up: as §1
Test [5] in a line: qHTS RealTime-Glo MT Cell Viability Assay in HepG2 cells - 16 hour (AID 1224885). Further: nearly all actives have a fitted effect of over 50% in size. Further: potency means the concentration at half of the fitted maximal effect. Summed up: (§3)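 Cells + NanoLuc/prosubstrate dispensed (600 cells/well) → 5 h at 37 C/5% CO2 → compounds in DMSO transferred → 40 h incubation at 37 C, luminescence read at 0, 8, 16, 24, 32, 40 h.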
A short description of test [6]: qHTS RealTime-Glo MT Cell Viability Assay in HEK293 cells - 24 hour (AID 1224886). Further: nearly all actives have a fitted effect of over 50% in size. Further: potency means the concentration at half of the fitted maximal effect. On activity change, negative = cytotoxicity: top concentration of the series differs between compounds. Summed up:
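Tox21 10K qHTS, HEK293, 600 cells/well, RealTime-Glo reagent co-dispensed with cells; 5 h preincubation, compound by pintool, 37 C, luminescence at 0–40 h.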
Background: Quantitative high-throughput screening tests each substance at several concentrations.

Test [7] in a line: qHTS RealTime-Glo MT Cell Viability Assay in HEK293 cells - 8 hour (AID 1224887). Further: nearly all actives have a fitted effect of over 50% in size. Further: potency means the concentration at half of the fitted maximal effect. On activity change, negative = cytotoxicity: top concentration of the series differs between compounds. Put shortly: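 Luminescence readout at each listed time point; HEK293, 600 cells/well, RealTime-Glo MT reagent added with cells; compounds pinned (23 nL in DMSO) after 5 h at 37 C; continuous culture at 37 C.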
Test [8] in a line: A CellTox Green Cytotoxicity Assay to monitor cytotoxicity in HEK293 cells - 16 hour (AID 1224888). Further: nearly all actives have a fitted effect of over 35% in size. Summed up:
as §1

A short description of test [9]: qHTS RealTime-Glo MT Cell Viability Assay in HepG2 cells - 0 hour (AID 1224889). Further: nearly all actives have a fitted effect of over 50% in size. Further: potency means the concentration at half of the fitted maximal effect. Put shortly:
as §3

The nature of test [10]: A CellTox Green Cytotoxicity Assay to monitor cytotoxicity in HepG2 cells - 8 hour (AID 1224890). Further: nearly all actives have a fitted effect of over 45% in size. Summed up: as §2

The values below come from PubChem BioAssay (Tox21).

A number with no mark means an inactive call. Inconclusive results are not listed. Activity calls are given as the source filed them. The call rests on the fitted dose curve; in most records, active means well fitted curve in the direction sought with a large enough effect in the repeat runs; inconclusive means weak or mixed curves; inactive means no such curve, though single readings can be large; an effect the other way counts as inactive or inconclusive.
On the % scale 0 is the no-effect control and ±100 the full control effect.

Turning to `OC1CCCc2ccccc21` (centres undefined), the Potency entry in [1], in test [2], in test [3], in test [4], in test [5] and in test [6] was “inactive” each time. Further, the Potency entry in test [7], in test [8], in test [9] and in [10] was “inactive” each time.

For the compound `CC(C(=O)O)c1ccc2c(c1)[nH]c1ccc(Cl)cc12` (centres undefined), the Potency result in test [1], in test [2], in test [3], in test [4], in [5] and in test [6] was “inactive” throughout. Besides, the Potency entry in [7], in [8], in test [9] and in test [10] was “inactive” throughout.

With `Clc1nnc(Cl)c2ccccc12`, the Potency entry in test [1], in [2], in [3], in test [4], in [5] and in test [6] was “inactive” in each case. Moreover, the Potency result in [7], in test [8], in test [9] and in test [10] was “inactive” each time.

As to `COc1c(C)c2c(c(O)c1C/C=C(\C)CCC(=O)OCCN1CCOCC1)C(=O)OC2`, the Potency result in [1], in test [2], in test [3], in test [4], in test [5] and in [6] was “inactive” throughout. Further, the Potency result in test [7], in [8], in [9] and in test [10] was “inactive” throughout.

In the case of `C=CC(=O)Nc1cc2c(Nc3ccc(F)c(Cl)c3)ncnc2cc1OCCCN1CCOCC1`, the Potency was 12 µM (active) in [1]; 6.01 µM (active) in test [3]; 8.49 µM (active) in [5]; 10.7 µM (active) in [6]; 9.52 µM (active) in test [7]; 9.52 µM (active) in [9]. The Potency entry in test [2], in [4], in [8] and in test [10] was “inactive” throughout.

Take `ClCCl`: the Potency result in test [1], in [2], in test [3], in [4], in test [5] and in test [6] was “inactive” each time. Further, the Potency entry in [7], in [8], in [9] and in test [10] was “inactive” each time.

`CC1=CCC(=C(C)C)CC1`: the Potency entry in test [1], in test [2], in test [3], in test [4], in test [5] and in test [6] was “inactive” each time. For the same compound, the Potency result in test [7], in [8], in [9] and in test [10] was “inactive” in each case.

With `Cc1cc(-n2nc3ccc(Cl)cc3n2)c(O)c(C(C)(C)C)c1`, the Potency result in test [1], in test [2], in [3], in test [4], in test [5] and in test [6] was “inactive” throughout. The Potency entry in [7], in test [8], in test [9] and in [10] was “inactive” throughout.

As to `CCCC1CCC(=O)CC1`, the Potency entry in [1], in test [2], in test [3], in test [4], in [5] and in test [6] was “inactive” each time. The Potency result in test [7], in test [8], in test [9] and in test [10] was “inactive” each time.

`CCCC(=O)OCOC(=O)C1=C(C)NC(C)=C(C(=O)OC)C1c1cccc(Cl)c1Cl` (centres undefined): the Potency result in [1], in [2], in test [3], in test [4], in test [5] and in test [6] was “inactive” each time. The Potency result in test [7], in [8] and in test [10] was “inactive” throughout. The Potency in test [9] is 10.7 µM (active).

Turning to `CC(=O)c1ccc(C(C)=O)cc1`, the Potency result in test [1], in [2], in test [3], in test [4], in [5] and in test [6] was “inactive” throughout. Further, the Potency entry in [7], in test [8], in test [9] and in test [10] was “inactive” throughout.

Consider `CC(CO)Oc1ccccc1` (centres undefined), for which the Potency entry in [1], in test [2], in test [3], in test [4], in [5] and in test [6] was “inactive” each time. Also, the Potency result in test [7], in test [8], in [9] and in test [10] was “inactive” each time.

With `C=Cc1cccc(C)c1`, the Potency entry in [1], in test [2], in [3], in test [4], in test [5] and in test [6] was “inactive” throughout. Moreover, the Potency result in test [7], in test [8], in [9] and in test [10] was “inactive” each time.

`O=S(=O)(O)c1ccccc1/C=C/c1ccc(-c2ccc(/C=C/c3ccccc3S(=O)(=O)O)cc2)cc1`: the Potency entry in test [1], in test [2], in [3], in [4], in [5] and in [6] was “inactive” throughout. The Potency entry in [7], in [8], in test [9] and in test [10] was “inactive” in each case.

Consider `OC[C@H]1O[C@H](O[C@H]2O[C@H](CO)[C@@H](O)[C@H](O)[C@H]2O)[C@H](O)[C@@H](O)[C@@H]1O`, for which the Potency result in [1], in test [2], in test [3], in test [4], in test [5] and in [6] was “inactive” throughout. In addition, the Potency entry in [7], in test [8], in test [9] and in test [10] was “inactive” throughout.

Take `CCCCCCCC`: the Potency entry in [1], in [2], in [3], in test [4], in [5] and in [6] was “inactive” in each case. Also, the Potency entry in [7], in test [8], in [9] and in test [10] was “inactive” each time.

Turning to `C=C(CC)C(=O)c1ccc(OCC(=O)O)c(Cl)c1Cl`, the Potency entry in test [1], in [2], in test [3], in test [4], in test [5] and in test [6] was “inactive” each time. Besides, the Potency entry in test [7], in test [8], in test [9] and in [10] was “inactive” each time.

As to `CC1(C)CC(O)CC(C)(C)N1`, the Potency entry in test [1], in test [2], in test [3], in [4], in [5] and in test [6] was “inactive” in each case. In addition, the Potency result in test [7], in test [8], in test [9] and in test [10] was “inactive” each time.

Regarding `O=[N+]([O-])c1ccc(F)c(Cl)c1`, the Potency result in [1], in test [2], in test [3], in [4], in test [5] and in test [6] was “inactive” in each case. Besides, the Potency result in test [7], in [8], in test [9] and in test [10] was “inactive” throughout.

With `NC[C@H]1O[C@H](O[C@H]2[C@H](O[C@@H]3O[C@H](CO)[C@@H](O)[C@H]3O)C(O)[C@H](N)C[C@@H]2N)[C@H](N)[C@@H](O)[C@@H]1O` (some centres undefined), the cytotoxicity increase in test [1] is -11.8% [at 6.97 µM]; in test [3], 7.9% [at 6.97 µM]; in test [4] it was -4.48% [at 6.97 µM]; in [10], 12.8% [at 6.97 µM]. In test [2], the cytotoxicity is 11.3% [at 6.97 µM]. Also, the activity change, negative = cytotoxic in test [5] is 1.38% [at 6.97 µM]. Besides, the activity change, negative = cytotoxicity is 4.78% [at 6.97 µM] in test [6] and -3.38% [at 6.97 µM] in test [7]. Besides, in test [8], the activity change was -6.01% [at 6.97 µM, stronger effect = higher value].
